PubChem BioAssay AID1159580 (chemical genetic matrix, 2015)
Where “and” joins values, the source holds several entries; their conditions need not be identical. Equal entries are not always repeated. The whole screen tested about 5,500 compounds, of which about 2,000 (36%) were called active. Another 18% or so got no clear call; they are omitted. Rule as the data show it: active = normalized growth mostly below about 0.91 (no sharp cut-off); inconclusive = no clear call, values can overlap the other calls; inactive = mostly above about 0.92. The list shows a part of the results.

Assay: chemical genetic growth profiling, strain panel (AID 1159580);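 also: tested at 20 µM; growth read once vehicle control cultures reached saturation at 30 °C; 1 = growth at the plate median or of vehicle wells; lower values mean less growth of the strain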
Settings: S. cerevisiae deletion strains, growth OD

Measured: normalized growth

O=C(CCc1ccc(O)cc1)c1c(O)cc(O)cc1O
inactive: locus YAL013W, strain DEP1, stronger effect = lower value 1.01 | locus YAL021C, strain ccr4, stronger effect = lower value 0.998 | locus YAL026C, strain drs2, stronger effect = lower value 1 | locus YAL030W, strain snc1, stronger effect = lower value 1.01 | locus YAL040C, strain CLN3, stronger effect = lower value 1.05 | locus YBL061C, strain skt5, stronger effect = lower value 1.02 | locus YBR009C, strain hhf1, stronger effect = lower value 0.992 | locus YBR021W, strain FUR4, stronger effect = lower value 1.03 | locus YBR023C, strain chs3, stronger effect = lower value 0.999 | locus YBR171W, strain sec66, stronger effect = lower value 1.02 | locus YBR229C, strain ROT2, stronger effect = lower value 0.991 | locus YBR231C, strain swc5, stronger effect = lower value 1.01 | locus YBR279W, strain paf1, stronger effect = lower value 1.01 | locus YCL011C, strain gbp2, stronger effect = lower value 1.02 | locus YCL016C, strain dcc1, stronger effect = lower value 1.01 | locus YCL029C, strain bik1, stronger effect = lower value 1 | locus YCL061C, strain MRC1 (second series), stronger effect = lower value 1.01 | locus YCL061C, strain MRC1, stronger effect = lower value 0.99 | locus YCL069W, strain vba3, stronger effect = lower value 1.02 | locus YCR088W, strain abp1, stronger effect = lower value 1.02 | locus YDL005C, strain med2, stronger effect = lower value 1.02 | locus YDL035C, strain GPR1, stronger effect = lower value 1.01 | locus YDL040C, strain nat1, stronger effect = lower value 0.997 | locus YDL074C, strain BRE1, stronger effect = lower value 0.987 | locus YDL101C, strain DUN1, stronger effect = lower value 1.01 | locus YDL134C, strain PPH21, stronger effect = lower value 1.01 | locus YDL185W, strain tfp1, stronger effect = lower value 1.01 | locus YDL192W, strain arf1, stronger effect = lower value 1.01 | locus YDR001C, strain nth1, stronger effect = lower value 1.02 | locus YDR069C, strain doa4, stronger effect = lower value 0.978 | locus YDR101C, strain arx1, stronger effect = lower value 1.02 | locus YDR137W, strain rgp1, stronger effect = lower value 1.11 | locus YDR150W, strain NUM1, stronger effect = lower value 1 and 0.988 | locus YDR159W, strain sac3, stronger effect = lower value 1.04 | locus YDR162C, strain NBP2, stronger effect = lower value 0.989 | locus YDR195W, strain ref2 1 | locus YDR297W, strain sur2, stronger effect = lower value 1 | locus YDR318W, strain mcm21, stronger effect = lower value 1.04 | locus YDR334W, strain swr1, stronger effect = lower value 1 | locus YDR335W, strain msn5, stronger effect = lower value 1.01 | locus YDR363W, strain ESC2, stronger effect = lower value 0.977 | locus YDR388W, stronger effect = lower value 1.01 | locus YDR392W, strain spt3, stronger effect = lower value 1 | locus YDR502C, strain sam2, stronger effect = lower value 0.994 | locus YEL003W, strain gim4, stronger effect = lower value 1.01 | locus YEL037C, strain rad23, stronger effect = lower value 1 | locus YEL061C, strain CIN8 (second series), stronger effect = lower value 1.02 | locus YEL061C, strain CIN8, stronger effect = lower value 0.997 | locus YER002W, strain NOP16, stronger effect = lower value 1.02 | locus YER015W, strain faa2, stronger effect = lower value 1 | locus YER016W, strain bim1, stronger effect = lower value 1.01 | locus YER110C, stronger effect = lower value 1.01 | locus YER111C, strain swi4, stronger effect = lower value 1.01 | locus YER155C, strain BEM2 (second series), stronger effect = lower value 1 | locus YER155C, strain BEM2, stronger effect = lower value 1.01 | locus YER167W, strain BCK2, stronger effect = lower value 1.02 | locus YFR010W, strain ubp6, stronger effect = lower value 0.992 | locus YGL078C, strain dbp3, stronger effect = lower value 1.01 | locus YGL086W, strain mad1, stronger effect = lower value 1.01 | locus YGL167C, strain pmr1, stronger effect = lower value 1.01 | locus YGL173C, strain kem1, stronger effect = lower value 1.02 | locus YGL227W, strain vid30, stronger effect = lower value 1.02 | locus YGL240W, strain doc1, stronger effect = lower value 1.01 | locus YGL248W, strain PDE1, stronger effect = lower value 1 | locus YGL253W, strain hxk2, stronger effect = lower value 1.02 | locus YGR078C, strain PAC10, stronger effect = lower value 0.987 and 1.01 | locus YGR135W, strain pre9, stronger effect = lower value 0.998 | locus YGR229C, strain SMI1, stronger effect = lower value 0.979 | locus YHR013C, strain ard1, stronger effect = lower value 0.99 | locus YHR027C, strain rpn1, stronger effect = lower value 1.01 | locus YHR030C, strain SLT2, stronger effect = lower value 1 and 0.997 | locus YHR079C, strain IRE1 (second series), stronger effect = lower value 1 | locus YHR079C, strain IRE1, stronger effect = lower value 0.983 | locus YHR094C, strain hxt1, stronger effect = lower value 0.999 | locus YHR129C, strain ARP1, stronger effect = lower value 0.998 | locus YHR142W, strain chs7, stronger effect = lower value 1.01 | locus YHR200W, strain rpn10, stronger effect = lower value 1.02 | locus YIL066C, strain RNR3, stronger effect = lower value 1.01 | locus YIL073C, strain SPO22, stronger effect = lower value 1.1 | locus YIL125W, strain kgd1, stronger effect = lower value 1.03 | locus YIR030C, strain dcg1, stronger effect = lower value 1.01 | locus YJL092W, strain hpr5, stronger effect = lower value 1.01 | locus YJL095W, strain BCK1 (second series), stronger effect = lower value 1.01 | locus YJL095W, strain BCK1, stronger effect = lower value 0.994 and 0.99 | locus YJL115W, strain asf1, stronger effect = lower value 1.02 | locus YJL129C, strain trk1, stronger effect = lower value 1.05 | locus YJL134W, strain LCB3, stronger effect = lower value 1.01 | locus YJL154C, strain vps35, stronger effect = lower value 1.02 | locus YJL164C, strain tpk1, stronger effect = lower value 0.984 | locus YJL166W, strain qcr8, stronger effect = lower value 1.01 | locus YJL168C, strain set2, stronger effect = lower value 0.995 | locus YJL187C, strain SWE1 (second series), stronger effect = lower value 0.995 | locus YJL187C, strain SWE1, stronger effect = lower value 1.02 | locus YJR043C, strain POL32, stronger effect = lower value 0.997 | locus YJR066W, strain TOR1, stronger effect = lower value 0.948
